# Measured values: PubChem BioAssay AID1159580 (chemical genetic matrix, 2015)
# Several values for one entry are separate records, joined by “and”; a condition that tells them apart may be missing. Equal entries are not always repeated. Hit rate of the full screen: of about 5,500 compounds, about 2,000 (36%) were called active. Not shown: some 18% with an inconclusive outcome. The list shows a part of the results. A number with no mark means an inactive call. No stated cut-off is given here; in the data, active means normalized growth mostly below about 0.91 (no sharp cut-off); inconclusive means no clear call, values can overlap the other calls; inactive means mostly above about 0.92.
# Test: chemical genetic growth profiling, strain panel (AID 1159580);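 further: tested at 20 µM; growth read once vehicle control cultures reached saturation at 30 °C; 1 = growth at the plate median or of vehicle wells; lower values mean less growth of the strain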
# Settings: growth OD
structure (smiles),measurement,setting,value
CNC1(C)C2CCC(C2)C1(C)C (stereo unspecified),normalized growth,"S. cerevisiae deletion strains, locus YJR075W, strain HOC1, active compounds read low",1 and 1.01
same,normalized growth,"S. cerevisiae deletion strains, locus YKL009W, strain mrt4, active compounds read low",1.03
same,normalized growth,"S. cerevisiae deletion strains, locus YKL068W, active compounds read low",0.989
same,normalized growth,"S. cerevisiae deletion strains, locus YKL085W, strain MDH1 (second series), active compounds read low",1.02
same,normalized growth,"S. cerevisiae deletion strains, locus YKL085W, strain MDH1, active compounds read low",1.02
same,normalized growth,"S. cerevisiae deletion strains, locus YKL160W, strain elf1, active compounds read low",0.97
same,normalized growth,"S. cerevisiae deletion strains, locus YKL190W, strain CNB1, active compounds read low",0.977
same,normalized growth,"S. cerevisiae deletion strains, locus YKR001C, strain vps1, active compounds read low",0.997
same,normalized growth,"S. cerevisiae deletion strains, locus YKR026C, strain gcn3, active compounds read low",1
same,normalized growth,"S. cerevisiae deletion strains, locus YKR091W, strain srl3, active compounds read low",1
same,normalized growth,"S. cerevisiae deletion strains, locus YLL001W, strain dnm1, active compounds read low",0.948
same,normalized growth,"S. cerevisiae deletion strains, locus YLL026W, active compounds read low",0.996
same,normalized growth,"S. cerevisiae deletion strains, locus YLL041C, strain sdh2, active compounds read low",0.988
same,normalized growth,"S. cerevisiae deletion strains, locus YLR027C, strain aat2, active compounds read low",0.996
same,normalized growth,"S. cerevisiae deletion strains, locus YLR039C, strain RIC1, active compounds read low",0.959
same,normalized growth,"S. cerevisiae deletion strains, locus YLR058C, strain SHM2, active compounds read low",0.979
same,normalized growth,"S. cerevisiae deletion strains, locus YLR102C, strain apc9, active compounds read low",0.981
same,normalized growth,"S. cerevisiae deletion strains, locus YLR113W, strain HOG1, active compounds read low",0.934
same,normalized growth,"S. cerevisiae deletion strains, locus YLR221C, strain rsa3, active compounds read low",0.976
same,normalized growth,"S. cerevisiae deletion strains, locus YLR258W, strain gsy2, active compounds read low",1.02
same,normalized growth,"S. cerevisiae deletion strains, locus YLR262C, strain YPT6 (second series), active compounds read low",1
same,normalized growth,"S. cerevisiae deletion strains, locus YLR262C, strain YPT6, active compounds read low",0.934
same,normalized growth,"S. cerevisiae deletion strains, locus YLR268W, strain sec22, active compounds read low",0.965
same,normalized growth,"S. cerevisiae deletion strains, locus YLR320W, strain mms22, active compounds read low",0.982
same,normalized growth,"S. cerevisiae deletion strains, locus YLR330W, strain CHS5, active compounds read low",0.987
same,normalized growth,"S. cerevisiae deletion strains, locus YLR342W, strain FKS1 (second series), active compounds read low",1.08
same,normalized growth,"S. cerevisiae deletion strains, locus YLR342W, strain FKS1, active compounds read low",0.99
same,normalized growth,"S. cerevisiae deletion strains, locus YLR357W, strain rsc2, active compounds read low",0.987
same,normalized growth,"S. cerevisiae deletion strains, locus YLR370C, strain arc18, active compounds read low",0.989
same,normalized growth,"S. cerevisiae deletion strains, locus YLR371W, strain rom2, active compounds read low",1.01
same,normalized growth,"S. cerevisiae deletion strains, locus YLR384C, strain iki3, active compounds read low",1
same,normalized growth,"S. cerevisiae deletion strains, locus YLR418C, strain cdc73, active compounds read low",0.909
same,normalized growth,"S. cerevisiae deletion strains, locus YML016C, strain PPZ1, active compounds read low",0.993
same,normalized growth,"S. cerevisiae deletion strains, locus YML032C, strain rad52, active compounds read low",1.03
same,normalized growth,"S. cerevisiae deletion strains, locus YML120C, strain ndi1, active compounds read low",0.979
same,normalized growth,"S. cerevisiae deletion strains, locus YML124C, strain tub3, active compounds read low",0.995
same,normalized growth,"S. cerevisiae deletion strains, locus YMR058W, strain fet3, active compounds read low",0.995
same,normalized growth,"S. cerevisiae deletion strains, locus YMR078C, strain ctf18, active compounds read low",0.999
same,normalized growth,"S. cerevisiae deletion strains, locus YMR125W, strain sto1, active compounds read low",0.987
same,normalized growth,"S. cerevisiae deletion strains, locus YMR129W, active compounds read low",0.998
same,normalized growth,"S. cerevisiae deletion strains, locus YMR205C, strain PFK2, active compounds read low",0.983
same,normalized growth,"S. cerevisiae deletion strains, locus YMR223W, strain ubp8, active compounds read low",1.04
same,normalized growth,"S. cerevisiae deletion strains, locus YMR231W, strain pep5, active compounds read low",0.998
same,normalized growth,"S. cerevisiae deletion strains, locus YMR263W, strain SAP30, active compounds read low",0.966 and 1
same,normalized growth,"S. cerevisiae deletion strains, locus YMR307W, strain GAS1, active compounds read low",1.06
same,normalized growth,"S. cerevisiae deletion strains, locus YNL067W, strain RPL9B, active compounds read low",0.976
same,normalized growth,"S. cerevisiae deletion strains, locus YNL071W, strain lat1, active compounds read low",0.993
same,normalized growth,"S. cerevisiae deletion strains, locus YNL128W, strain TEP1, active compounds read low",0.946 and 1.02
same,normalized growth,"S. cerevisiae deletion strains, locus YNL153C, strain GIM3, active compounds read low",0.962
same,normalized growth,"S. cerevisiae deletion strains, locus YNL175C, strain NOP13, active compounds read low",0.998
same,normalized growth,"S. cerevisiae deletion strains, locus YNL183C, strain NPR1, active compounds read low",0.971
same,normalized growth,"S. cerevisiae deletion strains, locus YNL197C, strain WHI3, active compounds read low",1.02
same,normalized growth,"S. cerevisiae deletion strains, locus YNL209W, strain ssb2, active compounds read low",0.992
same,normalized growth,"S. cerevisiae deletion strains, locus YNL224C, strain SQS1, active compounds read low",1.01
same,normalized growth,"S. cerevisiae deletion strains, locus YNL233W, strain BNI4, active compounds read low",0.98
same,normalized growth,"S. cerevisiae deletion strains, locus YNL248C, strain rpa49, active compounds read low",0.982
same,normalized growth,"S. cerevisiae deletion strains, locus YNL250W, strain rad50, active compounds read low",0.995
same,normalized growth,"S. cerevisiae deletion strains, locus YNL271C, strain bni1, active compounds read low",0.996
same,normalized growth,"S. cerevisiae deletion strains, locus YNL298W, strain CLA4, active compounds read low",0.99
same,normalized growth,"S. cerevisiae deletion strains, locus YNL307C, strain MCK1, active compounds read low",0.999
same,normalized growth,"S. cerevisiae deletion strains, locus YNL322C, strain KRE1 (second series), active compounds read low",1
same,normalized growth,"S. cerevisiae deletion strains, locus YNL322C, strain KRE1, active compounds read low",0.978
same,normalized growth,"S. cerevisiae deletion strains, locus YNR049C, strain mso1, active compounds read low",0.996
same,normalized growth,"S. cerevisiae deletion strains, locus YNR052C, strain pop2, active compounds read low",0.992
same,normalized growth,"S. cerevisiae deletion strains, locus YOL006C, strain TOP1, active compounds read low",0.951
same,normalized growth,"S. cerevisiae deletion strains, locus YOL012C, strain htz1",0.652
same,normalized growth,"S. cerevisiae deletion strains, locus YOL147C, strain pex11, active compounds read low",0.996
same,normalized growth,"S. cerevisiae deletion strains, locus YOR001W, strain rrp6, active compounds read low",0.964
same,normalized growth,"S. cerevisiae deletion strains, locus YOR061W, strain CKA2, active compounds read low",0.958
same,normalized growth,"S. cerevisiae deletion strains, locus YOR069W, strain VPS5, active compounds read low",0.993
same,normalized growth,"S. cerevisiae deletion strains, locus YOR070C, strain gyp1, active compounds read low",0.997
same,normalized growth,"S. cerevisiae deletion strains, locus YOR080W, strain dia2, active compounds read low",0.999
same,normalized growth,"S. cerevisiae deletion strains, locus YOR083W, strain WHI5 (second series), active compounds read low",1.01
same,normalized growth,"S. cerevisiae deletion strains, locus YOR083W, strain WHI5, active compounds read low",0.978
same,normalized growth,"S. cerevisiae deletion strains, locus YOR106W, strain vam3, active compounds read low",0.987
same,normalized growth,"S. cerevisiae deletion strains, locus YOR136W, strain idh2, active compounds read low",1.01
same,normalized growth,"S. cerevisiae deletion strains, locus YOR144C, strain elg1, active compounds read low",0.99
same,normalized growth,"S. cerevisiae deletion strains, locus YOR184W, strain ser1, active compounds read low",1.05
same,normalized growth,"S. cerevisiae deletion strains, locus YOR231W, strain MKK1, active compounds read low",0.824 (active)
same,normalized growth,"S. cerevisiae deletion strains, locus YOR265W, strain rbl2, active compounds read low",0.989
same,normalized growth,"S. cerevisiae deletion strains, locus YOR270C, strain vph1, active compounds read low",0.991
same,normalized growth,"S. cerevisiae deletion strains, locus YOR290C, strain snf2, active compounds read low",0.958
same,normalized growth,"S. cerevisiae deletion strains, locus YOR316C, strain cot1, active compounds read low",0.985
same,normalized growth,"S. cerevisiae deletion strains, locus YPL051W, strain arl3, active compounds read low",0.999
same,normalized growth,"S. cerevisiae deletion strains, locus YPL055C, strain LGE1, active compounds read low",0.935
same,normalized growth,"S. cerevisiae deletion strains, locus YPL078C, strain atp4, active compounds read low",0.983
same,normalized growth,"S. cerevisiae deletion strains, locus YPL106C, strain sse1, active compounds read low",0.979
same,normalized growth,"S. cerevisiae deletion strains, locus YPL240C, strain hsp82, active compounds read low",0.989
same,normalized growth,"S. cerevisiae deletion strains, locus YPL241C, strain CIN2, active compounds read low",1
same,normalized growth,"S. cerevisiae deletion strains, locus YPL256C, strain CLN2, active compounds read low",0.946
same,normalized growth,"S. cerevisiae deletion strains, locus YPR119W, strain clb2, active compounds read low",0.993
same,normalized growth,"S. cerevisiae deletion strains, locus YPR141C, strain kar3, active compounds read low",0.968
same,normalized growth,"S. cerevisiae deletion strains, locus YPR163C, strain tif3, active compounds read low",0.991
same,normalized growth,"S. cerevisiae deletion strains, locus YPR167C, strain met16, active compounds read low",0.983
same,normalized growth,"S. cerevisiae deletion strains, strain wtn01, active compounds read low",0.974
same,normalized growth,"S. cerevisiae strains, strain wild type, active compounds read low",0.991
